Assay results as given in PubChem BioAssay.
A number with no mark means an inactive call. For some assays here: Entries with a potency or affinity are not part of this list. Calls of active or inactive are those of the source. Unless noted, how the calls were made is not given here.

Legend:
[1] = antimalarial activity against Dd2 strain (AID 2302;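 active means growth inhibition above 50% at the single 2 µM test dose, taken to imply half-maximal potency below 2 µM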;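 further: 0% = DMSO untreated growth and 100% = chloroquine plus artemisinin killed control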); settings: P. falciparum Dd2 in RBCs, LDH growth readout, 72 h; at 2 µM; stronger effect = higher value
[2] = human hepatoma cell viability loss – ATP luminescence, cytotoxicity control for P. falciparum antimalarial project, primary screen (AID 2303;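 active means inhibition above 50%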;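 further: 0% = DMSO wells and 100% = digitonin-killed cells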); settings: HepG2 viability, 24-48 h, at 10 µM, stronger effect = higher value
[3] = target: L-lactate dehydrogenase (Plasmodium falciparum (isolate CDC / Honduras)) (UniProt Q27743); assay: PfLDH activity inhibition – cell lysate, 3D7 strain, counter-screen for P. falciparum growth inhibition project (AID 2304);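 further: 0% = vehicle and 100% = reference inhibitor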; settings: P. falciparum 3D7 crude extract, LDH APAD/NBT absorbance; at 2 µM; stronger effect = higher value
L-lactate dehydrogenase (Plasmodium falciparum (isolate CDC / Honduras)), sequence (Q27743 whole entry, looked up): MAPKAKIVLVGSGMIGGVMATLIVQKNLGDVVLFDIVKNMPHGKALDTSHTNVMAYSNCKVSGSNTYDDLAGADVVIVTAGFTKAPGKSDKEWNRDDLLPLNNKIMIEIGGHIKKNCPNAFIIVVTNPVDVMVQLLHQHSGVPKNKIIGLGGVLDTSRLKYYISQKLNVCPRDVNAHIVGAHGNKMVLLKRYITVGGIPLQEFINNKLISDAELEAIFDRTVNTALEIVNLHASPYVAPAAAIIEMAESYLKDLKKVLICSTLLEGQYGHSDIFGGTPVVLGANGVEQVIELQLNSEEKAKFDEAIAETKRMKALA

[4] = inhibition of 3D7 malaria parasite growth – strain 3D7 (AID 2306);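 further: 0% = DMSO wells and 100% = chloroquine plus artemisinin control wells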; settings: P. falciparum 3D7 erythrocytic growth, LDH absorbance, 72 h; at 2 µM; stronger effect = higher value
[5] = target: Calcium-dependent protein kinase 1 (Plasmodium falciparum (isolate 3D7)) (UniProt P62344); assay: PfCDPK1 kinase inhibitors, biochemical, TCAMS library (AID 1159585; cut-off not given, nearly all actives have IC50 up to about 0.98 µM;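 further: inhibitors leave more ATP so luminescence rises with inhibition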); settings: recombinant PfCDPK1, Kinase-Glo ATP depletion luminescence
Calcium-dependent protein kinase 1 (Plasmodium falciparum (isolate 3D7)), sequence (P62344 whole entry, looked up): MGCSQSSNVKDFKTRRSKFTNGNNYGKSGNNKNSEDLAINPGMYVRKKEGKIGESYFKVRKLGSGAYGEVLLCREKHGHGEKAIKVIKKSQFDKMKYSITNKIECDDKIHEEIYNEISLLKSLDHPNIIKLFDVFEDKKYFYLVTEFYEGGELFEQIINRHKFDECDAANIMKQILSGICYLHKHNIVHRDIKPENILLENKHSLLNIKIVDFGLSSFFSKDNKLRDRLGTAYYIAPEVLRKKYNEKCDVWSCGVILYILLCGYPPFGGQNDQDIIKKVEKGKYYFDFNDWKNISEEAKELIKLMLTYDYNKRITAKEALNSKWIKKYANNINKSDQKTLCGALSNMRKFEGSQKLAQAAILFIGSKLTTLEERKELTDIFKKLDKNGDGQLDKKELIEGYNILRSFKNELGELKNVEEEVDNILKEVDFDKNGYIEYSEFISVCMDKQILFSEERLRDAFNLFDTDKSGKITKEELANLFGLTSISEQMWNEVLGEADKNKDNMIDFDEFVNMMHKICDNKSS

[6] = target: Plasmodium falciparum protein kinase 6 (PK6, PF3D7_1337100) (UniProt Q8IDW1); assay: PfPK6 kinase inhibitors, biochemical, TCAMS library (AID 1159586); settings: recombinant PfPK6, Kinase-Glo ATP depletion luminescence
Plasmodium falciparum protein kinase 6 (PK6, PF3D7_1337100), sequence (Q8IDW1 1-305): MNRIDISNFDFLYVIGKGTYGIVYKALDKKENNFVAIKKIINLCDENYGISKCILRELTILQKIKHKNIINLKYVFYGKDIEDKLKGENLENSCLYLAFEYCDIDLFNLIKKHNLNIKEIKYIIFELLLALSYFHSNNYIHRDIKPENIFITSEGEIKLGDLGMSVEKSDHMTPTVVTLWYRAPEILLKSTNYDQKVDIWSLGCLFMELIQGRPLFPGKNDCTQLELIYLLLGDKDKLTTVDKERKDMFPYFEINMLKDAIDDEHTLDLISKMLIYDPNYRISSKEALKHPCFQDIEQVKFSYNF

[7] = target: Protein kinase 7 (PK7), Plasmodium falciparum 3D7 (PF3D7_0213400) (UniProt Q7YTF7); assay: inhibition of Plasmodium PK7 catalytic activity – biochemical, TCAMS antimalarial set, Kinase-Glo luminescence (AID 1159587); settings: recombinant PfPK7, Kinase-Glo ATP depletion luminescence
Protein kinase 7 (PK7), Plasmodium falciparum 3D7 (PF3D7_0213400), sequence (Q7YTF7 1-343): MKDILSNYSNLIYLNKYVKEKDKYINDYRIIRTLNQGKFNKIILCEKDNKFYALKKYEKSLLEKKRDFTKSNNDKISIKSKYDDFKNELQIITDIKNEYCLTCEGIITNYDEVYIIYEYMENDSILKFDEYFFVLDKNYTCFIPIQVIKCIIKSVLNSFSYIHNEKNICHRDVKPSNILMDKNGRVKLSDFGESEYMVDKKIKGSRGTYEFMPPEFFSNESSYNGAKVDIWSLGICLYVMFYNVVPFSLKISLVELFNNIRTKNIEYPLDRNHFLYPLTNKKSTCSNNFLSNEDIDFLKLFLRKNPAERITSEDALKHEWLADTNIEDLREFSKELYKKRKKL

[8] = target: Calcium-dependent protein kinase 4 (Plasmodium falciparum (isolate 3D7)) (UniProt Q8IBS5); assay: PfCDPK4 kinase inhibitors, biochemical, TCAMS library (AID 1159588; cut-off not given, nearly all actives have IC50 up to about 0.91 µM); settings: recombinant PfCDPK4, Kinase-Glo ATP depletion luminescence
Calcium-dependent protein kinase 4 (Plasmodium falciparum (isolate 3D7)), sequence (Q8IBS5 whole entry, looked up): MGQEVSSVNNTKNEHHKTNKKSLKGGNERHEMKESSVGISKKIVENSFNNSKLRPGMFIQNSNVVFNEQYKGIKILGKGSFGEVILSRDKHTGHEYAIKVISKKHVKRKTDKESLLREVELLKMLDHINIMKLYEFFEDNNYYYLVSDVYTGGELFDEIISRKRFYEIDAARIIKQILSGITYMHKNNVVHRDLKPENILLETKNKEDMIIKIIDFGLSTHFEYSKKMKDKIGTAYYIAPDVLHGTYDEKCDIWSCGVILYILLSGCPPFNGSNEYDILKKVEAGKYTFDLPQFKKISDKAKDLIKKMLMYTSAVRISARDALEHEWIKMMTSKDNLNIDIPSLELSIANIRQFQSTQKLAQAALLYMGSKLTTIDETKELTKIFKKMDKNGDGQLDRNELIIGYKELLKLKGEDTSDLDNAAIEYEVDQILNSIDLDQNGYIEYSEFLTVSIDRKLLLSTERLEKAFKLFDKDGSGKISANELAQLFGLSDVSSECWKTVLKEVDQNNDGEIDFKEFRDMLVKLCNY

SMILES	growth inhibition [1]	inhibition [2]	inhibition [3]	growth inhibition [4]	outcome [5]	outcome [6]	outcome [7]	outcome [8]
CCCN(Cc1nnc(-c2ccco2)o1)C(=O)C1CCN(c2ncc(C(F)(F)F)cc2Cl)CC1	92% (active)	19%	-6%	98% (active)	inactive	inactive	inactive	inactive
Cc1cccc2[nH]c(-c3cccc(-c4ccc(C(=O)N5CCCCC5C(C)O)cc4)c3)nc12 (stereo not given)	91% (active)	26%	-2%	100% (active)	inactive	inactive	inactive	inactive
CC(C)COc1ccc2ccccc2c1CNCCCCCCNCc1c(OCC(C)C)ccc2ccccc12	95% (active)	99% (active)	2%	90% (active)	inactive	inactive	inactive	inactive
COc1cc(NC(=O)C(c2ccc(Cl)cc2)C(C)C)cc(OC)c1 (stereo not given)	98% (active)	5%	-3%	99% (active)	inactive	inactive	inactive	inactive
CCCc1cc(NCC)nc(Nc2ccc(F)cc2)n1	36%	16%	-1%	86% (active)	inactive	inactive	inactive	inactive
O=C1O[C@H](c2ccccc2)[C@H](c2ccccc2)N(C(=O)OCc2ccccc2)[C@H]1Cc1ccccc1C1CCCC1	-3%	56% (active)	1%	97% (active)	inactive	inactive	inactive	inactive
CCCCc1cc(=O)oc2cc(C)cc(OCc3ccccc3F)c12	78% (active)	8%	-1%	92% (active)	inactive	inactive	inactive	inactive
Nc1cccc(CNCc2cccc(-c3cccc(-c4nc5ccc(C(F)(F)F)cc5[nH]4)c3)c2)c1	96% (active)	8%	1%	102% (active)	inactive	inactive	inactive	inactive
CNc1nc(NN=Cc2cc([N+](=O)[O-])c(Cl)cc2Cl)nc(Nc2cccc(C(F)(F)F)c2)n1	97% (active)	13%	9%	100% (active)	inactive	inactive	inactive	inactive
Cc1cccc2[nH]c(C3CCN(CC4CCN(C(=O)/C=C/c5ccc(Cl)c(Cl)c5)CC4)CC3)nc12	79% (active)	46%	0%	100% (active)	inactive	inactive	inactive	inactive
O=S(=O)(NCCN1CCCC1)c1ccc(-c2cccc(CNCCc3cccs3)c2)s1	44%	39%	-2%	99% (active)	inactive	inactive	inactive	inactive
O=C(Nc1ccc(Oc2ccccc2)cc1)N[C@@H](Cc1ccc(O)cc1)C(=O)NC1CCN(Cc2ccc(O)c([N+](=O)[O-])c2)C1 (stereo not given in full)	-3%	-3%	2%	101% (active)	inactive	inactive	inactive	inactive
CCN1CCC(NCc2ccc(-c3ccc(Cl)s3)cc2)CC1	23%	42%	-4%	96% (active)	inactive	inactive	inactive	inactive
COc1ccc(N2CCN(CCCCNC(=O)c3ccc(NC(=O)c4cc(Cl)cc(Cl)c4)cc3)CC2)c(OC)c1	84% (active)	21%	2%	100% (active)	inactive	inactive	inactive	inactive
COc1ccc(S(=O)(=O)Nc2cc(Br)cc3c2OCCC3)cc1N1CCN(C(=O)C(Cl)(Cl)Cl)CC1	51% (active)	4%	-2%	90% (active)	inactive	inactive	inactive	inactive
Cc1cc(CN2CC[C@H](NC(=O)c3ccc(Cl)c(Cl)c3)C2)ccc1OCCN1CCNCC1	1%	15%	-1%	94% (active)	inactive	inactive	inactive	inactive
O=C(/C=C/c1ccc(Cl)c(Cl)c1)NCCCCCN1CCC(CCNC(=O)/C=C/c2ccccc2F)CC1	1%	47%	-2%	94% (active)	inactive	inactive	inactive	inactive
Cc1ccccc1C1CCN(C2CCC(NC(=O)c3cc(-c4ccc(Cl)cc4)cs3)CC2)CC1 (stereo not given)	100% (active)	99% (active)	-2%	101% (active)	inactive	inactive	inactive	inactive
FC(F)(F)c1ccc2nccc(NCc3ccccc3)c2c1	56% (active)	18%	-9%	93% (active)	inactive	inactive	inactive	inactive
CCOc1cc(C(=O)Nc2ccc(-c3nc4ccccc4[nH]3)cc2)cc(OCC)c1OCC	94% (active)	42%	-2%	100% (active)	inactive	inactive	inactive	inactive

SMILES	growth inhibition [1]	inhibition [2]	inhibition [3]	growth inhibition [4]	outcome [5]	outcome [6]	outcome [7]	outcome [8]
CCCCCCCN1CC[C@@H](CCCc2ccnc3ccc(OCCCCN=C(N)NO)cc23)[C@@H](CC)C1	39%	27%	2%	90% (active)	inactive	inactive	inactive	inactive
Cc1cc(C2CCN(CCCCNC(=O)c3ccc(-c4ccc(C(F)(F)F)cc4)cc3)CC2)c(C)cc1OCCOC1CCCCO1 (stereo not given)	5%	30%	-7%	95% (active)	inactive	inactive	inactive	inactive
CCOC(=O)c1cnc2cc(N3CCCC3)c(Cl)cc2c1OCC	97% (active)	0%	-2%	97% (active)	inactive	inactive	inactive	inactive
O=C(NCc1ccc(C(=O)N2CCC(N3CCCCC3)CC2)cc1)c1cc(-c2cccc(C(F)(F)F)c2)ccc1O	58% (active)	-3%	1%	100% (active)	inactive	inactive	inactive	inactive
NC(N)=NC(=O)Nc1cc(Cl)c(Br)c(Cl)c1	101% (active)	6%	4%	101% (active)	inactive	inactive	inactive	inactive
Cc1cc(N(C)C)nc(Nc2ccc(NC(=O)COc3ccccc3)cc2)n1	67% (active)	15%	3%	101% (active)	inactive	inactive	inactive	inactive
CC=CC(=O)N1CCN(c2nccc(-c3ccc(C(C)(C)C)cc3)n2)CC1	70% (active)	20%	0%	95% (active)	inactive	inactive	inactive	inactive
CCN(CC)CCN(Cc1ccc(-c2ccc(C(F)(F)F)cc2)cc1)C(=O)Cn1cc(Cc2cnn(C)c2)c(=O)nc1/C=C/c1cccc(F)c1F	98% (active)	11%	-2%	95% (active)	inactive	inactive	inactive	inactive
Cc1cccc(CN2CCCN(Cc3ccc(C(=O)Nc4ccc(C(C)(C)C)cc4)cc3)CC2)c1	4%	57% (active)	-7%	97% (active)	inactive	inactive	inactive	inactive
O=C(Nc1ccccc1)OCCOc1ccc(CC2SC(=O)NC2=O)cc1 (stereo not given)	-6%	1%	-3%	100% (active)	inactive	inactive	inactive	inactive
CC(=O)N[C@H](C(=O)Nc1ccc(-c2cccc(-c3nc4c(C)cccc4[nH]3)c2)cc1)C(C)C	10%	9%	2%	89% (active)	inactive	inactive	inactive	inactive
COc1ccc(CN2CCCC(C(=O)c3ccc(C(F)(F)F)cc3)C2)c(O)c1 (stereo not given)	88% (active)	-2%	-3%	98% (active)	inactive	inactive	inactive	inactive
Cc1c(S(=O)(=O)Nc2cccc(CCN3CCCCC3CCN3CCCC3)c2)sc2ccc(Cl)cc12 (stereo not given)	10%	22%	0%	93% (active)	inactive	inactive	inactive	inactive
CN(C)c1cccc(-c2cnc3ccc(NCc4cccc(Cl)c4)nn23)c1	98% (active)	11%	-3%	99% (active)	inactive	inactive	inactive	inactive
CCc1cn2c3c(cc(C(=O)N[C@@H](Cc4ccccc4)[C@H](O)CNCc4cccc(C)c4)cc13)N(C)S(=O)(=O)CC2	98% (active)	5%	5%	96% (active)	inactive	inactive	inactive	inactive
NC(=O)C1CCN(Cc2cccc(-c3cccc(-c4nc5ccc(C(F)(F)F)cc5[nH]4)c3)c2)CC1	100% (active)	16%	3%	100% (active)	inactive	inactive	inactive	inactive
NC(=NCc1ccc(O)cc1)Nc1nc(-c2ccc(OCCCn3ccnc3)cc2)cs1	89% (active)	13%	2%	102% (active)	inactive	inactive	inactive	inactive
CCOc1cc(CC)ccc1C1CCN(CCCCNC(=O)c2ccc(NC(=O)c3ccc(C#N)cc3)cc2)CC1	50% (active)	55% (active)	-1%	91% (active)	inactive	inactive	inactive	inactive
CCCC(=O)c1cnc2cc(O)ccc2c1Nc1ccccc1C	93% (active)	14%	-8%	99% (active)	inactive	inactive	inactive	inactive
Cc1cccc2[nH]c(-c3cccc(-c4ccc(NC(=O)Cc5cnc[nH]5)cc4)c3)nc12	93% (active)	4%	-3%	101% (active)	inactive	inactive	inactive	inactive
